From PubChem BioAssay
A selection: hits, their analogues and other compounds. The true share with any hit is near 19%.
DT40 TDP1 CPT: DT40-hTDP1 cell growth loss with CPT. chicken DT40 Tdp1-/-;hTDP1 cells + 20 nM CPT, ATP luminescence, 48 h. Potency, µM (top dose mostly 46.2 µM), hits mostly inhibitors. 420,000 compounds, 12% hits; note: nearly all actives have a fitted effect of over 55% in size
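Cell growth measured by CellTiter-Glo luminescence after a minimum 48 h, 37 C compound exposure with 20 nM CPT in Tdp1-knockout DT40 cells stably expressing hTDP1, seeded 400/well; qHTS titration format.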
IL1B secr inh: inhibitors of inflammasome signaling (IL-1 beta secretion). THP-1 LPS/ATP IL-1B secretion, AlphaLISA, 16 h; stronger effect = lower value. activity change, % at 57.5 µM. 360,000 compounds, 4.7% hits; in the data active = activity change below about -50%; inconclusive = mostly about -30% to -49%
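THP-1 cells pretreated 1 hr with compounds (up to 57.5 uM final), then stimulated with LPS (250 ng/mL final) plus ATP (1.25 mM final); secreted IL-1B measured by AlphaLISA after 16 hr, decreased signal indicating inhibition.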
TGFb inhibitor: inhibitors of TGF-b signaling; HepG2 CAGA-GFP TGF-b/SMAD3 reporter, GFP fluorescence, 18 h; TGF-beta stimulated, 500 pg/mL final; Potency, µM (top dose mostly 46.1 µM), usual class: inhibitors; 410,000 compounds, 1.2% hits; note: nearly all actives have a fitted effect of over 65% in size
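HEPG2 CAGA-GFP, 1000 cells/well; 2 h settle, 37 C; cpd via pin tool; TGF-b 500 pg/mL final; 18 h, 37 C; GFP imaging ex488/em500-530; %Activity normalised to -TGF-b and +DMSO controls; CRC fit, curve class.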
HepG2 viability: counter-screen for TGF-b inhibitors: cytotoxicity in HepG2 cells. 410,000 compounds, 0.76% hits. HepG2 CAGA-GFP viability, ATP luminescence, 18 h. Potency, µM (titrated, usually from 46.1 µM), most hits filed as cytotoxic
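HepG2 CAGA-GFP cells (1000/well, DMEM with 1% FBS) received compound, then TGF-beta at 500 pg/mL final, and were incubated 18 hours at 37 degrees C. Viability was read by CellTiter-Glo luminescence. Media-only wells were set as complete cell-killing and DMSO as no toxicity.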
TDP1 cell noCPT: qHTS for Inhibitors of human tyrosyl-DNA phosphodiesterase 1 (TDP1): qHTS in cells in absence of CPT | DT40 Tdp1-/- hTDP1 cells, no CPT, ATP luminescence, 48 h | Potency, µM (doses to about 46.2 µM), hits mostly inhibitors | 420,000 compounds, 15% hits | AID 686978, 2013; note: nearly all actives have a fitted effect of over 55% in size
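Growth kinetics read by CellTiter-Glo luminescence after ≥48 hr at 37 °C. Cells: DT40 Tdp1-/- stably carrying human TDP1, 400 per well, compound exposure in the absence of CPT (DMSO vehicle).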
ASM inhibitor: blocks human secretory acid sphingomyelinase; P17405; placental ASM, HMU-PC fluorogenic substrate, 60 min; Potency, µM (series often up to 57.5 µM), most hits filed as inhibitors; 340,000 compounds, 0.006% hits
Target sequence (P17405 47-631 limits assumed): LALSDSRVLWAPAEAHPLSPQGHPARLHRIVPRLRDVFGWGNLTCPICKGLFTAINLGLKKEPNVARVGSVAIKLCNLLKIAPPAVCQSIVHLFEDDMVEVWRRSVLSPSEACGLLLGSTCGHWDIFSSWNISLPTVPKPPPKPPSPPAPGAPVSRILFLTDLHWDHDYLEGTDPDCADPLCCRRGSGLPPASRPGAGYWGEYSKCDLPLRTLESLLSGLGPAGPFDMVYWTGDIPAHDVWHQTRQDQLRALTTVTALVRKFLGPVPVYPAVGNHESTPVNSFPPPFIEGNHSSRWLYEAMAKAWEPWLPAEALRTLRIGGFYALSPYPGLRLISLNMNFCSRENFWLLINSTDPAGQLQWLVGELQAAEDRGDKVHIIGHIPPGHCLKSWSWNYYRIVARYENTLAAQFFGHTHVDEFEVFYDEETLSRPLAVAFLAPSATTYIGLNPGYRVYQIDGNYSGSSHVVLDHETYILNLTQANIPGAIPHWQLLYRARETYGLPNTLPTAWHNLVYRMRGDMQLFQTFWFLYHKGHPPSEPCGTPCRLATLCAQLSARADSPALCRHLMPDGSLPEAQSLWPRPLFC
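Fluorogenic HMU-PC substrate (9 uM final) is turned over by placental ASM in 60 min at 37 C after a 10 min compound preincubation. Reaction ended by alkaline stop (pH 10), with fluorescence read at 386/447 nm.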
Numbers stand for hits; . = inactive; ? = inconclusive; / = no result shown; ! = not active in a repeat; [ ] = remark or other dose. Unless noted, calls come from the whole dose curve; as a rule, active = well fitted curve in the direction sought with a large enough effect; inconclusive = small, poorly fitted or top-dose-only effect, or another doubt; inactive = no such curve, though single readings can be large; an effect the other way counts as inactive or inconclusive.

SMILES | DT40 TDP1 CPT | IL1B secr inh | TGFb inhibitor | HepG2 viability | TDP1 cell noCPT | ASM inhibitor
OC(COc1ccc2cc(Br)ccc2c1)CN1CCCC1 (stereo not given) | ? | . | ? | . | 23.1µM | .
Cc1cccn2c(=O)c3cc(C(=O)NCc4cccnc4)c(=N)n(CCCO)c3nc12 | . | / | . | . | . | /
C=C1C(=O)CC2=C1[C@](Cc1ccc(F)cc1)(C(=O)OC)N(C(=O)c1ccccc1)C2 | 18µM | . | / | / | 21µM | /
CCc1ccc(NC(=O)CC2C(=O)N(c3cccc(OC)c3)C(=O)N2C2CCCC2)cc1 (stereo not given) | 16µM | / | . | . | ? | /
O=S1(=O)CCO[C@H]2CCCC[C@@H]2N1Cc1ccccc1F | ? | / | . | . | ? | /
COc1ccc(S(=O)(=O)N2CCCCCC2)cc1C(=O)N1CCN(C(C)=O)CC1 | . | . | . | . | . | /
CCc1ccc(NC(=O)C2CCN(S(=O)(=O)c3c(C)noc3C)CC2)cc1 | ? | . | . | . | 18.4µM! | .
COc1ccc(-c2csc(NC(C)c3nc4cc(Cl)c(N5CCCCC5)cc4n3CCOCCO)n2)cc1 (stereo not given) | 13µM | . | ? | . | ? | ?
COc1cc(-c2nnc(SCC(=O)Oc3ccc(C)cc3C)o2)cc(OC)c1OC | . | / | . | . | . | /
COc1ccc(S(=O)(=O)N2CCCCCC2)cc1NC(=O)Cc1cc(OC)c(OC)c(OC)c1 | . | . | . | . | ? | .
O=S(=O)(c1ccc(Cl)cc1)c1nc(-c2ccccc2F)oc1NCCCN1CCOCC1 | ? | -74 | . | . | ? | .
COc1ccc(CN2C(=O)C(NC(=O)c3ccccc3C)(C(F)(F)F)N=C2c2ccccc2)cc1 (stereo not given) | 21µM | / | . | . | 15µM | /
CC1CN(Cc2cccn2-c2cccnc2)Cc2cc(Cl)ccc2O1 (stereo not given) | .[9.04 µM] | / | / | / | 18.4µM | /
CCN(CC)c1cccc(OCC(=O)N2c3ccccc3CC2C)c1 (stereo not given) | ? | . | . | . | 18µM | .
COc1cc(/C=C2\N=C(C)OC2=O)cc(OC)c1OC | ? | . | . | . | ? | .
CCOC(=O)c1cc(C)n(CC2CCC(C(=O)Nc3cccc(C)c3)CC2)c1C (stereo not given) | 18µM | / | ? | . | ? | /
NC(=O)c1c(NC(=O)c2c(F)cccc2F)sc2c1CCN(Cc1ccccc1)C2 | ? | . | . | . | 16.4µM | .
CC(=O)Nc1ccc(-c2ccnc3c2CC(C)(C(=O)Nc2ccccc2)O3)cc1 (stereo not given) | 21µM | . | . | . | 18µM | /
Cc1cccc(C(=O)Nc2cc(NC(=O)c3cccs3)ccc2C)c1 | ? | . | . | . | ? | .
Cc1cc(NC(=O)CCCN2C(=O)/C(=C/c3ccccc3Cl)SC2=S)no1 | ? | . | . | . | ? | .
COc1ccccc1CC(=O)Nc1cc2oc3ccccc3c2cc1OC | 26µM | . | . | . | 16µM | ?
COc1ccccc1NC(=O)CN1CCN(c2ccc(F)cc2)CC1 | ? | . | . | . | ? | .
Cc1ccc(N(CC(=O)N2CCN(c3ccc(F)cc3)CC2)S(=O)(=O)c2c(C)noc2C)cc1 | 15µM | . | ? | . | ? | .
COc1ccc(OCC(=O)NCc2ccc3c(c2)CCN3C(=O)c2ccccc2)cc1 | 14.6µM | / | . | . | 13µM | /
CS(=O)(=O)N1CCC[C@@]2(CCN(c3ccccn3)C2)C1 | . | / | / | / | . | /
SMILES | DT40 TDP1 CPT | IL1B secr inh | TGFb inhibitor | HepG2 viability | TDP1 cell noCPT | ASM inhibitor
COC(=O)c1cc(=O)nc2sc3cc(OC)ccc3n12 | . | . | . | . | . | .
Cc1cnc(=O)[nH]c1SCc1ccc([N+](=O)[O-])cc1 | . | . | . | . | . | .
COc1ccccc1OCCC(=O)N1CCN(c2ccccc2OC)CC1 | ? | . | . | . | ? | .
Cc1cccc(N2C(=O)C(Oc3ccc(Cl)cc3Cl)C2C(=O)O)c1C (stereo not given) | ? | . | . | . | ? | .
COc1ccc(-c2cc3c(=O)n(CC(=O)Nc4ccccc4C(F)(F)F)ccn3n2)cc1OC | . | / | ? | . | . | /
Cc1ccnc2c(N)cccc12 | ? | / | . | . | 13µM | /
Cc1ccc(Cc2c(-c3cccc(Cl)c3)nc3ccc(Cl)cn23)cc1 | ? | . | ? | . | ? | /
CCCCc1nc2sc3c(SCCN(C)C)ncnc3c2c2c1CCC2 | ? | / | . | . | ? | ?
CCOC(=O)C1=C(COC(=O)COc2cccc(C)c2C)NC(=O)NC1C (stereo not given) | . | . | . | . | . | .
Cc1cc(=O)oc2cc(OCC(=O)Nc3c(C(C)C)cccc3C(C)C)ccc12 | ? | / | . | . | 13µM | /
CCOc1ccc(NC(=O)c2cc(F)c(F)cc2Cl)cc1OCC | . | . | . | . | . | .
COc1ccccc1CNC(=O)CSc1ccc(C(=O)Nc2ccccc2OC)cc1[N+](=O)[O-] | 9.2µM | . | . | . | 9.2µM | /
O=C(NCCc1c[nH]c2ccccc12)C(=O)NCC1OCCCN1S(=O)(=O)c1ccc(F)cc1 (stereo not given) | 18µM | . | ? | . | ? | .
Cc1cccc(/C=C2/C(=O)/C(=C/c3ccccc3C)C3CCC2N3C)c1 (stereo not given) | 21µM | . | . | . | 18µM | .
CCCCOc1ccc(C(=O)CCN2CCOCC2)cc1 | 5.2µM | -104 | ? | . | 6.5µM | .
COc1ccc(C(=O)Nc2ccc(C)cn2)cc1S(=O)(=O)N1CCCc2ccccc21 | ? | . | ? | . | ? | .
CN1CCc2c(OCc3ccc(F)cc3)cccc2C1=O | . | . | . | . | ? | .
O=S(=O)(c1ccc(Br)cc1)c1nnn2c1nc(NCCc1ccccc1)c1sccc12 | ? | / | ? | . | ? | /
CCCCCCCNC(=O)C1(CC2CC(c3ccc(Cl)cc3)=NO2)CCN(C(=O)CCCCCBr)CC1 (stereo not given) | 16µM | ? | . | . | 18µM | .
COc1ccc(C(=O)COC(=O)C2COc3ccccc3O2)cc1F (stereo not given) | . | . | . | . | . | .
CN(C(=O)COc1ccc(C(C)(C)C)cc1)C1CCS(=O)(=O)C1 (stereo not given) | . | . | . | . | . | .
COc1ccc(C(=O)Nc2nc(-c3nnn(-c4cc(OC)ccc4OC)c3C)ns2)cc1 | 16.4µM | / | . | . | 16.4µM | /
Cc1cccc(C(=O)N2CCOc3ccc(CN(C)Cc4cc(C5CC5)n[nH]4)cc3C2)n1 | .[9.04 µM] | / | / | / | . | /
